Nine molecules from PubChem BioAssay (Tox21) can be followed below.

A short description of test [1]: qHTS assay to identify small molecule antagonists of the glucocorticoid receptor (GR) signaling pathway - cell viability counter screen (AID 720693; further: nearly all actives have a fitted effect of over 55% in size). (In general: In qHTS, concentration-response curves come from the screen itself.)
Test [2] in a line: qHTS assay for identifying genotoxic compounds that show differential cytotoxicity against isogenic chicken DT40 cell lines with known DNA damage response pathways - wild type cell line (AID 743012). Further: nearly all actives have a fitted effect of over 60% in size. Further: potency means the concentration at half of the fitted maximal effect. In short, it runs like this: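 Quantitative HTS on parental DT40 cells: 40 h compound treatment at 37 C/5% CO2, with viability then determined by CellTiter-Glo luminescence. Values serve as the DNA repair-proficient reference for differential cytotoxicity.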

The nature of test [3]: qHTS assay for identifying genotoxic compounds that show differential cytotoxicity against isogenic chicken DT40 cell lines with known DNA damage response pathways - Rev3 mutant cell line (AID 743014). Further: nearly all actives have a fitted effect of over 55% in size. Further: potency means the concentration at half of the fitted maximal effect.
The nature of test [4]: qHTS assay for identifying genotoxic compounds that show differential cytotoxicity against isogenic chicken DT40 cell lines with known DNA damage response pathways - Rad54/Ku70 mutant cell line (AID 743015). Further: nearly all actives have a fitted effect of over 60% in size. Further: potency means the concentration at half of the fitted maximal effect.
The nature of test [5]: qHTS assay to identify small molecule antagonists of the androgen receptor (AR) signaling pathway - cell viability counter screen (AID 743033; further: nearly all actives have a fitted effect of over 45% in size).
A short description of test [6]: qHTS assay to identify small molecule antagonists of the androgen receptor (AR) signaling pathway using the MDA cell line - cell viability counter screen (AID 743041; further: nearly all actives have a fitted effect of over 45% in size). In short, it runs like this: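 Same-well cytotoxicity was assessed by CellTiter-Fluor in MDA-kb2 AR-luc cells after 16 h of compound treatment under R1881 agonism.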
Test [7] is described as follows: qHTS assay to identify small molecule antagonists of the thyroid receptor (TR) signaling pathway - cell viability counter screen (AID 743064). Further: nearly all actives have a fitted effect of over 50% in size. In short, it runs like this:
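GH3.TRE-Luc rat pituitary cells dosed after 4 hr plating, co-stimulated with T3 at 1 nM final, incubated 23.5 h at 37 C. Viability measured in the same wells by CellTiter-Fluor fluorescence after 30 min further at 37 C.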

A short description of test [8]: qHTS assay to identify small molecule antagonists of the thyroid receptor (TR) signaling pathway (AID 743065). Further: series mostly up to about 70 µM; nearly all actives have a fitted effect of over 55% in size. A digest of the protocol:
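GH3.TRE-Luc rat pituitary cells (two TREs driving luciferase) were dosed with compound, then stimulated with 1 nM T3 (final) for 23.5 h at 37 C. ONE-Glo luminescence was the read-out, with CellTiter-Fluor fluorescence as the cytotoxicity counter-screen.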

In test [9] the test system is thyroid hormone receptor (rat, GH3 cells). As to the kind of experiment: qHTS assay to identify small molecule agonists of the thyroid receptor (TR) signaling pathway (AID 743066; calls by dose curve).
For test [10], the target named is Estrogen receptor (Homo sapiens) (UniProt P03372). As to the kind of experiment: qHTS assay to identify small molecule antagonists of the estrogen receptor alpha (ER-alpha) signaling pathway (AID 743069; active means well fitted curve in the direction sought with a large enough effect in the signal ratio in the repeat runs, not every such curve was filed as active; the % refers to the signal ratio). A digest of the protocol:
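Reporter cells (ER-alpha-bla, HEK293 background) are conditioned overnight in stripped-serum medium (2% charcoal-stripped FBS). Compound and 17beta-estradiol exposure runs 18 hr at 37C, 5% CO2.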

A short description of test [11]: qHTS assay to identify small molecule antagonists of the estrogen receptor alpha (ER-alpha) signaling pathway - cell viability counter screen (AID 743074; calls by dose curve;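 further: HEK293 cells carrying ER-alpha-UAS-bla reporter stimulated with 17beta-estradiol; nearly all actives have a fitted effect of over 45% in size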).
The target of test [12] is Estrogen receptor (Homo sapiens) (UniProt P03372). As to the kind of experiment: qHTS assay to identify small molecule agonists of the estrogen receptor alpha (ER-alpha) signaling pathway (AID 743075; calls by dose curve;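 further: HEK293 GripTite cells with ER-alpha and UAS-driven beta-lactamase reporter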).
Estrogen receptor (Homo sapiens), sequence (P03372 whole entry, looked up): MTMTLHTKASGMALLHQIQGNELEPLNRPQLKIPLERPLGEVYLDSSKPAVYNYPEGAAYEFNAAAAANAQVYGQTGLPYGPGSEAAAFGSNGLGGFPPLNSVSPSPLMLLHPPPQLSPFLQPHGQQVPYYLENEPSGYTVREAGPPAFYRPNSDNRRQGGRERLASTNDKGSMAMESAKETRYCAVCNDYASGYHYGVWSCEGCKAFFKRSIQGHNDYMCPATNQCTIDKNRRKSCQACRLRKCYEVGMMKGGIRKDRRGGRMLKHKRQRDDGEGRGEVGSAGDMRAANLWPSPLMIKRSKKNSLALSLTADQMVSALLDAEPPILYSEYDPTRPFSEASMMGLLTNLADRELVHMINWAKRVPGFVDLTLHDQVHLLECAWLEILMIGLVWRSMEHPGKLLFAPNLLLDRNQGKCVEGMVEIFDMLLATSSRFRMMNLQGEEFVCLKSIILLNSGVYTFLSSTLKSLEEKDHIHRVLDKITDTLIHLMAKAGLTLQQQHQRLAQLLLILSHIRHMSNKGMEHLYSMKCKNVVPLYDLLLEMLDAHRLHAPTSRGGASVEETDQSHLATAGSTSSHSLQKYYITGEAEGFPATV
For test [13] the target is unchanged. As to the kind of experiment: qHTS assay to identify small molecule agonists of the estrogen receptor alpha (ER-alpha) signaling pathway using the BG1 cell line (AID 743079). Further: nearly all actives have a fitted effect of over 20% in size. Further: potency means the concentration at half of the fitted maximal effect.
Test [14] is described as follows: qHTS assay to identify small molecule antagonists of the estrogen receptor alpha (ER-alpha) signaling pathway using the BG1 cell line (AID 743080; calls by dose curve;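 further: BG1 cells stimulated with 17beta-estradiol alongside compound; series mostly up to about 70 µM; nearly all actives have a fitted effect of over 25% in size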). A digest of the protocol: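 Luminescence from a 4×ERE-luciferase reporter in BG1-Luc-4E2 cells served as read-out. Cells, pre-cultured 5 days in stripped-serum phenol-red-free medium, were exposed to compound with 17beta-estradiol co-stimulation for 21.5 h at 37 C.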

Test [15] in a line: qHTS assay to identify small molecule antagonists of the estrogen receptor alpha (ER-alpha) signaling pathway using the BG1 cell line - cell viability counter screen (AID 743081).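 Further: compound given together with 17beta-estradiol as the ER stimulus; series mostly up to about 70 µM; nearly all actives have a fitted effect of over 45% in size.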
Another test concerns the target Aromatase (Homo sapiens) (UniProt P11511). As to the kind of experiment: qHTS assay to identify aromatase inhibitors (AID 743083). Further: series mostly up to about 70 µM; nearly all actives have a fitted effect of over 55% in size.
Test [16] addresses Androgen receptor (Homo sapiens) (UniProt P10275). As to the kind of experiment: qHTS assay to identify small molecule antagonists of the androgen receptor (AR) signaling pathway (AID 743035; active means well fitted inhibition curve with a large enough effect in the signal ratio in the repeat runs, not every such curve was filed as active; the % refers to the signal ratio). In short, it runs like this: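 Cell line: GeneBLAzer AR-UAS-bla GripTite (HEK293). Stimulus: R1881 added after compound. Exposure: 16 h, 37C, 5% CO2. Readout: LiveBLAzer B/G FRET fluorescence after 2 h at room temperature.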

Test [17] has the same target. As to the kind of experiment: qHTS assay to identify small molecule agonists of the androgen receptor (AR) signaling pathway (AID 743036; active means well fitted activation curve with a large enough effect in the signal ratio in the repeat runs, with a control signal flat, not every such curve was filed as active; the % refers to the signal ratio). In short, it runs like this:
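AR-UAS-bla HEK293 cells, plated 4 h before dosing, were treated with compound for 16 h at 37C. beta-Lactamase reporter read after 2 h with LiveBLAzer B/G FRET substrate at room temperature.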

Test [18] has the same target. As to the kind of experiment: qHTS assay to identify small molecule agonists of the androgen receptor (AR) signaling pathway using the MDA cell line (AID 743040; further: nearly all actives have a fitted effect of over 20% in size). In short, it runs like this: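 Human breast carcinoma MDA-kb2 reporter cells (MMTV-luc, AR/GR elements) were treated for 16 h at 37C in 0% CO2 following a 5 h settling period. Signal was quantified by ONE-Glo luminescence.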

The target is the same in test [19]. As to the kind of experiment: qHTS assay to identify small molecule antagonists of the androgen receptor (AR) signaling pathway using the MDA cell line (AID 743042; further: nearly all actives have a fitted effect of over 55% in size). A digest of the protocol: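 MDA-kb2 breast carcinoma cells carrying MMTV-luciferase (AR/GR responsive) were co-treated with compounds and the agonist R1881 for 16 h at 37C. Inhibition read as ONE-Glo luminescence; CellTiter-Fluor fluorescence measured in parallel for cytotoxicity.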

Several values for one entry are separate records, joined by “and”; a condition that tells them apart may be missing. Equal values may be shown once. Results filed as inconclusive are left out. Some compounds were tested as several samples or in several runs, with calls that do not always agree. Activity calls are given as the source filed them. Unless noted, the call rests on the fitted dose curve; in most records, active means well fitted curve in the direction sought with a large enough effect in the repeat runs; inconclusive means weak or mixed curves; inactive means no such curve, though single readings can be large; an effect the other way counts as inactive or inconclusive.

Aromatase (Homo sapiens), sequence (P11511 whole entry, looked up): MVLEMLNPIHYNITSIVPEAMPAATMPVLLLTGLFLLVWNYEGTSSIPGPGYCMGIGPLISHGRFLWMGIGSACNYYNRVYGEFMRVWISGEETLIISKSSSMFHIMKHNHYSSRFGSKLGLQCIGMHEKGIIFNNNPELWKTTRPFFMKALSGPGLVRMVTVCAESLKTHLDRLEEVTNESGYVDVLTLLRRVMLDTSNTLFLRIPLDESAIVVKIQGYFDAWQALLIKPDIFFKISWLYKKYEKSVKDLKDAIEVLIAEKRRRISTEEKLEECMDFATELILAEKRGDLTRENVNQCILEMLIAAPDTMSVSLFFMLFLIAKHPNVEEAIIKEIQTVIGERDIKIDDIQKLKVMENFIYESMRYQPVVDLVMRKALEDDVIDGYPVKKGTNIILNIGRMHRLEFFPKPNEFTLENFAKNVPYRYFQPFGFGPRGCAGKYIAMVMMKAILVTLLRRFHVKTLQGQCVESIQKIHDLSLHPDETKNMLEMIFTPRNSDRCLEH
Androgen receptor (Homo sapiens), sequence (P10275 whole entry, looked up): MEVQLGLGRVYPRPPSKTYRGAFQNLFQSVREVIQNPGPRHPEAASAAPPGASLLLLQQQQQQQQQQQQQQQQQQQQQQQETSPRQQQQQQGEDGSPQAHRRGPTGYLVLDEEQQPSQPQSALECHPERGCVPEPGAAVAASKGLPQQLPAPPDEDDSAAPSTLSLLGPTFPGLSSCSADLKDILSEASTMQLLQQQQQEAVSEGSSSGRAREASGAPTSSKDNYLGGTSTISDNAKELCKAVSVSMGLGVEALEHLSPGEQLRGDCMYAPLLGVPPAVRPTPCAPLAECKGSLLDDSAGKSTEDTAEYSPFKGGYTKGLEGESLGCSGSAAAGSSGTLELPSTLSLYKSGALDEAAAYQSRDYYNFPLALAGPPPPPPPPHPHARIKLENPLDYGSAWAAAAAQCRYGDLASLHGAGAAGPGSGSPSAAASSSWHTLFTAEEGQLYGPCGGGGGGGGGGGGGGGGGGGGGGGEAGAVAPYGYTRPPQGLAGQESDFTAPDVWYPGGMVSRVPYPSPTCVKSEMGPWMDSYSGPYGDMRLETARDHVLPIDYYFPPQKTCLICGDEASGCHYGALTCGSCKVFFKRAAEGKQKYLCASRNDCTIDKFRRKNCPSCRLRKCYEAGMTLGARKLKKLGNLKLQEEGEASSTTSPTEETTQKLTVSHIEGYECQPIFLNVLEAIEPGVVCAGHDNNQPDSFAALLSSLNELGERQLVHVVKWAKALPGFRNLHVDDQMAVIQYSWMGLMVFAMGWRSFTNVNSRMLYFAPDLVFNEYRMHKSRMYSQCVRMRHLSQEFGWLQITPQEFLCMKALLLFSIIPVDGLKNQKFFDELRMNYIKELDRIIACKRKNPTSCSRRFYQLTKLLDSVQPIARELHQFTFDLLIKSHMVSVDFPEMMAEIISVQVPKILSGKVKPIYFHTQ

In the case of `CN(C)CCC#N`, the Potency result in test [1], in test [2], in [3], in test [4], in test [7] and in [8] was “inactive” each time. Moreover, the Potency entry (in [9]; in test [10]; in [13]; with Aromatase (Homo sapiens)) was “inactive” in each case. The result in test [5], in test [6], in test [11], in test [12], in test [14] and in test [15] was inactive.
As for `C[C@]12CC[C@H](O)CC1=CC[C@@H]1[C@@H]2CC[C@]2(C)C(=O)CC[C@@H]12`, the Potency entry (in test [1]; in test [7]; in test [8]; in test [9]; in the test with Aromatase (Homo sapiens)) was “inactive” throughout. The Potency was 29.8 µM (active) in test [2]; 26.6 µM (active) and 68.7 µM (active) and 54.5 µM (active) in test [3]; 29.8 µM (active) and 61.2 µM (active) and 54.5 µM (active) in [4]. Besides, the molecule was classed as inactive in [5], in test [6], in test [11] and in test [15].
As to `OC[C@@H](O)[C@H]1O[C@@H]2O[C@H](C(Cl)(Cl)Cl)O[C@@H]2[C@H]1O`, the Potency entry in [1], in test [2], in test [3], in test [4], in test [7] and in test [8] was “inactive” in each case. In addition, the Potency entry (in test [9]; in test [10]; in test [13]; with Aromatase (Homo sapiens)) was “inactive” in each case. Further, the molecule was classed as inactive in test [5], in test [6], in test [11], in test [12], in test [14] and in test [15].
For `CC[N+](=O)[O-]`, the Potency entry in test [1], in test [2], in test [3], in test [4], in [7] and in test [8] was “inactive” in each case. In addition, the Potency entry (in test [9]; in the test with Aromatase (Homo sapiens)) was “inactive” in each case. Besides, the molecule was called inactive in test [5], in [6], in test [11] and in test [15].
As to `c1ccc2c(c1)CCCC2`, the Potency entry in [1], in [2], in test [3], in test [4], in [16] and in [19] was “inactive” each time. Besides, the Potency result (in test [7]; in test [8]; in test [9]; in [10]; in [13]; with Aromatase (Homo sapiens)) was “inactive” each time. Further, the call in test [5], in [17], in test [18], in test [6], in test [11] and in test [12] was inactive. In addition, the molecule was called inactive in [14] and in [15].
With `COC(=O)Nc1cccc(OC(=O)Nc2cccc(C)c2)c1`, the Potency entry in [1], in test [2], in [3], in [4], in test [7] and in test [8] was “inactive” each time. The Potency result (in [9]; in the test with Aromatase (Homo sapiens)) was “inactive” each time. The molecule was classed as inactive in test [5], in test [6], in test [11] and in test [15].
`O=C/C=C/c1ccccc1`: the Potency entry in test [1], in test [2], in [3], in test [4], in test [7] and in [8] was “inactive” in each case. Also, the Potency entry (in test [9]; in test [10]; with Aromatase (Homo sapiens)) was “inactive” in each case. For the same molecule, the call in [5], in test [6], in test [11], in test [12], in test [14] and in [15] was inactive. In addition, in [13], the Potency result was “inactive and 61.1 µM (active)”.
On to `N#CN=C(N)N`, for which the Potency entry in [1], in test [2], in [3], in test [4], in test [7] and in [8] was “inactive” throughout. Also, the Potency entry (in [9]; in test [10]; in [13]; with Aromatase (Homo sapiens)) was “inactive” each time. Besides, the molecule was called inactive in test [5], in [6], in test [11], in [12], in test [14] and in test [15].
For `CN(C)C(=O)Nc1cccc(C(F)(F)F)c1`, the Potency result in test [1], in [2], in [3], in [4], in [7] and in test [8] was “inactive” each time. Moreover, the Potency result (in test [9]; with Aromatase (Homo sapiens)) was “inactive” each time. For the same molecule, the outcome in [5], in test [6], in test [11] and in test [15] was inactive.
